From publication PMC4336329 (PLoS ONE, 2015) come the findings set out here.

Each structure is given as a SMILES string. In all, about 310,000 compounds went through this assay and about 14,000 (4.5%) showed an effect of 50% or more. Effects have a minus sign here. The entries come from a sample that favours strong results as a whole.
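Note: peak tail current of the secondary pulse compared with the same well before compound.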

Chain of human ether-à-go-go-related gene (hERG) potassium channel (Q12809 whole entry, looked up): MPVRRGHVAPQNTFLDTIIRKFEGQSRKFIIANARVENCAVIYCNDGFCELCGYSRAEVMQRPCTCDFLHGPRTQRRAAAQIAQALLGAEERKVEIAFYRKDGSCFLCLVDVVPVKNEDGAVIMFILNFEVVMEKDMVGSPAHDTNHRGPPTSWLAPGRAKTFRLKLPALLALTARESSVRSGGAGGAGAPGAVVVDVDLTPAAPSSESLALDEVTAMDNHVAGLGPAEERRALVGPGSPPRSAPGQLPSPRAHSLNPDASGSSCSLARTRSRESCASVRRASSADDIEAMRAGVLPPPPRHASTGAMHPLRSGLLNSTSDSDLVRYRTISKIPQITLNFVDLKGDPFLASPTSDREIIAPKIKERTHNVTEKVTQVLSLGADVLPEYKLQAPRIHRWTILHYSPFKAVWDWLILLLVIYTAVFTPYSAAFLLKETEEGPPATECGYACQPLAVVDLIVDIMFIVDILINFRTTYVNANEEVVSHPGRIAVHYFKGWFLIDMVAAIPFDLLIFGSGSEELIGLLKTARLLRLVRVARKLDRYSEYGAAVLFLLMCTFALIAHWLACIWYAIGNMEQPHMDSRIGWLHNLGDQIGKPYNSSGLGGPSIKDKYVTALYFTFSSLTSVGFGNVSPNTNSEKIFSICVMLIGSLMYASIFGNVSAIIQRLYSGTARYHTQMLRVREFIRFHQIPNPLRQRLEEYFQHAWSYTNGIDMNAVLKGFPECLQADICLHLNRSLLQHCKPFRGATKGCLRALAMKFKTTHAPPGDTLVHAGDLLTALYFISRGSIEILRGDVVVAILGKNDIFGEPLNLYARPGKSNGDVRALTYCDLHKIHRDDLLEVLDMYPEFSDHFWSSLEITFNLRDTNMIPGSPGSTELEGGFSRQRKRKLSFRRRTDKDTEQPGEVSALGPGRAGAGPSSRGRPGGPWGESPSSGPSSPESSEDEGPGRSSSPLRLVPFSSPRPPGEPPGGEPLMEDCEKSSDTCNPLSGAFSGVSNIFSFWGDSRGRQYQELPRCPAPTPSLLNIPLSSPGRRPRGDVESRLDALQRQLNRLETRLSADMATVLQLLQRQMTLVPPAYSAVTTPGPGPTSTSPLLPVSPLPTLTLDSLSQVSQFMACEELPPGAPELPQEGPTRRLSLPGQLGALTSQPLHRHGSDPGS

The experiment concerns the target human ether-à-go-go-related gene (hERG) potassium channel (human, UniProt Q12809). The experiment can be described thus: primary screen, population patch clamp on CHO cells stably expressing hERG; higher = less effect of the substance.
For `O=C(Nc1cccc(Cl)c1N1CCCC1)c1ccc(Br)o1`, the “hERG current change (%, negative = inhibition) at 10uM” value is recorded as -5.58%. Under `CCc1oc(C(=O)OC)cc1CSC(=N)N.Cl` stands 12%; under `Cc1ccc2[nH]c3c(=O)n(CCCN4CCN(C)CC4)cnc3c2c1`, -37%. Under `O=S(=O)(c1ccc(Cl)cc1)N1CCN(CCc2ccccc2)CC1` stands -3.7%. Under `COc1ccc(CNC(=O)c2ccc(-c3ccccc3)cc2)cc1OC` stands 0.777%; under `C/C(CC(=O)Nc1cc(C)ccn1)=N\NC(=O)C(=O)NC(C)C`, 12.5%; under `OC(CN1CCN(c2ccccc2F)CC1)c1ccc(F)cc1` (stereo not drawn), -19.3%. For `COc1ccc(/C=N/n2c(-c3n[nH]c4c3CCC4)n[nH]c2=S)c(OC)c1OC`, the “hERG current change (%, negative = inhibition) at 10uM” value is 20.7%. Regarding `COc1cccc(NC(=O)C(C)Sc2nnc(C3CC3)n2C2CC2)c1` (stereo not drawn), the “hERG current change (%, negative = inhibition) at 10uM” value is -67%. On to `CC(C)CSc1nnc2c3ccccc3n(C)c2n1`, for which the “hERG current change (%, negative = inhibition) at 10uM” value amounted to -11.9%. Under `CC(=O)N/C(=C\c1cccc([N+](=O)[O-])c1)C(=O)NC(C)C` stands 2.75%.

In the case of `COc1cccc(CC2(CO)CCN(Cc3cnc(N4CCOCC4)s3)CC2)c1`, the “hERG current change (%, negative = inhibition) at 10uM” value is -54.7%. Under `C/C=C(/C)C(=O)O[C@@H]1c2c(ccc3ccc(=O)oc23)OC(C)(C)[C@@H]1OC(=O)/C(C)=C\C` stands -8.07%. Under `CN(C)CCCN1c2ccc([N+](=O)[O-])cc2CCc2cc([N+](=O)[O-])ccc21` stands -50.3%; under `O=C(/C=C(/c1ccc(Cl)cc1)n1cncn1)c1ccccc1`, -27.5%.

With `COc1ccc(C(C)=O)cc1COC(=O)c1ccc(C)c(S(=O)(=O)N2CCOCC2)c1`, the “hERG current change (%, negative = inhibition) at 10uM” value is recorded as -19.8%.

Turning to `COCCN=C1Sc2nc3ccc(C)cc3cc2CN1Cc1ccco1`, the “hERG current change (%, negative = inhibition) at 10uM” value was -61%. In the case of `CCc1noc(C)c1C(=O)OCC(=O)NCc1ccccc1`, the “hERG current change (%, negative = inhibition) at 10uM” value came to 2.29%. Consider `CCC(=O)NC(C)C(c1cccs1)N1CCN(Cc2ccccc2)CC1` (stereo not drawn), for which the “hERG current change (%, negative = inhibition) at 10uM” value is -11.6%. Under `O=C(CCCn1ncn2c(cc3occc32)c1=O)NCc1cccc(Cl)c1` stands -61.3%; under `O=C1[C@H]2[C@@H](C(=O)N1c1cccc3ccccc13)C1(C(=O)c3ccccc3C1=O)N1CCC[C@@H]21`, -69%. On to `CC(C)(C)NC(=O)CCCSc1nc2ccccc2s1`, for which the “hERG current change (%, negative = inhibition) at 10uM” value was -24.4%. Under `[Br-].c1ccc(-c2c[n+]3c(n2-c2ccccc2)CCC3)cc1` stands -3.72%; under `CCOc1ccccc1NS(=O)(=O)c1csc(C(N)=O)c1`, 11.7%; under `CCCOC(=O)c1ccc(-[n+]2c(-c3ccccc3)cc(-c3ccccc3)cc2-c2ccccc2)cc1.[O-][Cl+3]([O-])([O-])[O-]`, -77.2%. Under `CC(C)NC(=O)C1CCCN(c2nnc(-n3cccc3)s2)C1` (stereo not drawn) stands -16.4%; under `COC(=O)c1ccc(Nc2cc(C)nc3nc(C)nn23)cc1`, -37.8%; under `CCOc1cc(-c2nc(C)c(C(C)=O)n2O)ccc1OCC(=O)Nc1ccccc1`, -0.49%. Under `CCN(CC)c1ccc(NC(=O)c2ccc(Br)o2)cc1` stands -24.3%.

On to `CCN(CC)CC#CCOC(c1ccccc1)c1ccccc1.Cl`, for which the “hERG current change (%, negative = inhibition) at 10uM” value was -43.3%. Under `Cl.N=c1sccn1CC(=O)Nc1ccc(S(=O)(=O)N2CCOCC2)cc1` stands -5.32%. Under `Cc1ccc(-c2csc3nc4c5ccccc5c(NCCCN(C)C)nn4c(=O)c23)cc1` stands -78%; under `CCN(CC)Cc1c(O)ccc2occ(C(=O)c3ccccc3)c12`, -72.6%; under `Cc1nnc(CN(C)Cc2cn[nH]c2-c2ccc(-c3ccccc3)cc2)o1`, -15.1%.

As to `CC1CCCN(C(=O)c2ccc(Br)c(S(=O)(=O)N3CCOCC3)c2)C1` (stereo not drawn), the “hERG current change (%, negative = inhibition) at 10uM” value is -7.24%. Under `COc1ccc(C(=O)Nc2nc3ccccc3[nH]2)cc1S(=O)(=O)N1CCCC1` stands -52.8%. Under `Cc1cc(OCc2cc(C(=O)NCc3cc(C(C)C)no3)no2)cc(C)c1Cl` stands 9.79%; under `C/C=C/c1cc(CN2CCN(c3ccc(OC)cc3)CC2)c(O)c(OC)c1`, -68.7%. Under `CCc1cc2c(=O)n(Cc3ccco3)c(SCc3c(C)noc3C)nc2s1` stands -5.47%; under `O=C1CS/C(=N\C(=O)N2c3ccccc3Sc3ccccc32)N1`, 5.96%. In the case of `CC(=O)NC(C)c1nc2ccccc2n1C(C)C` (stereo not drawn), the “hERG current change (%, negative = inhibition) at 10uM” value is listed as -10.2%. Under `CC1CCN(C2=NC(=O)/C(=C/c3cccc(O)c3)S2)CC1` stands -18.5%. As for `Cc1ccc(C(C(=O)NCc2ccccc2)N(C(=O)c2csnn2)c2cccc3ccccc23)o1` (stereo not drawn), the “hERG current change (%, negative = inhibition) at 10uM” value is reported as -13.2%. Under `C=CCc1cccc2cc(C(=O)N3CCN(C(=O)OCC)CC3)c(=O)oc12` stands -26.9%; under `CCCOC(=O)c1ccccc1C(=O)OCCC`, -3.24%. `CCOC(=O)c1sc2nc(C)nc(NCc3ccccc3)c2c1C`: the “hERG current change (%, negative = inhibition) at 10uM” value was 9.35%. Under `CCc1cc(=O)oc2c(CN3CCN(C)CC3)c(O)ccc12` stands 8.25%. Under `Cc1ccc(Cl)cc1N1CCN(C(=O)C2(S(=O)(=O)c3ccc(Cl)cc3)CC2)CC1` stands -6.38%.
